According to PubChem BioAssay AID2289 (National Center for Advancing Translational Sciences (NCATS), 2010):
Hit rate of the full screen: of about 340,000 compounds, about 3,300 (0.97%) were called active. Inconclusive results (about 9%) are left out. Calls follow the shape of the dose curve; as a rule, active = well fitted inhibition curve with a large enough effect; inconclusive = small, poorly fitted or top-dose-only effect, or effect the other way; inactive = flat fitted curve, though single readings scatter. The list shows a part of the results.

Experiment: qHTS Assay for Modulators of miRNAs and/or Inhibitors of miR-21; also: nearly all actives have a fitted effect of over 55% in size
Details: HeLa miR-21-FLuc reporter, luciferase luminescence, 48 h; actives lower the signal
How it was run: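 HeLa cells endogenously expressing miR-21, stably carrying CMV-driven firefly luciferase with a downstream miR-21 binding site, 2000 cells/well. Titrations up to approximately 40 uM, 48 hours; luciferase luminescence read.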
Potency is read from the fitted curve at half-maximal effect.

Potency, active:
Clc1ccc(OCc2cn3ccccc3n2)c2ncccc12 6.56 µM, N/C(=N\OC(=O)c1ccc2ccccc2c1)c1ccncc1 0.585 µM, CCOC(=O)N/N=C\C=C\c1ccc2c(c1)OCO2 7.36 µM, Cc1cc(Cl)c2oc(C(=O)N(C)C3CCOC3)c(C)c2c1 (stereo not drawn) 14.7 µM, COc1ccc(CCN2CCCC(CN(C)C(=O)c3ccoc3)C2)cc1 (stereo not drawn) 6.56 µM, Cc1ccccc1OCC(O)Cn1nnc2ccccc21 (stereo not drawn) 7.36 µM, CC(C)CSc1nnc2c3ccccc3n(C)c2n1 1.31 µM, Cc1cccc(-c2cc3nc(C)cc(C)n3n2)c1 1.85 µM, COc1cccc(C(=O)/C=C/Nc2ccc(S(=O)(=O)Nc3onc(C)c3C)cc2)c1 13.1 µM, COc1ccc(/C=N/Nc2nncc3ccccc23)c(OC)c1 5.85 µM, CCc1nn2c(=O)cc(COC(=O)c3cccs3)nc2s1 9.27 µM, COc1ccc(-c2cc(CS(=O)(=O)c3ccccc3)on2)cc1 4.65 µM, Cc1ccc(Cn2cnc3nc4c(cc3c2=O)CCCC4)cc1 8.26 µM, Cc1ccccc1C(=O)Nc1nnc(S(=O)(=O)N2CCCCCC2)s1 1.65 µM, COc1ccc(OCc2cc(C(=O)N3CCCC(O)C3)no2)c2ccccc12 (stereo not drawn) 5.85 µM, N#Cc1ccccc1CSc1nnc(-c2ccc(Br)cc2)o1 0.414 µM, NS(=O)(=O)c1cccc(NC(=O)CCSc2ccccc2Cl)c1 10.4 µM, NS(=O)(=O)c1ccccc1NC(=O)c1c(O)c2ccccc2[nH]c1=O 0.736 µM, O=C(CCCc1ccccc1)Nc1cccc(C(=O)O)c1 0.464 µM, COc1ccccc1C(=O)OCc1cc(=O)n2c(C)csc2n1 10.4 µM, CCc1ccc(CNc2ccc3c(c2)ncn3C(C)(C)C)cc1 5.85 µM, Cc1ccc(Nc2ncnc(-n3cccc3)n2)cc1Cl 2.33 µM, Cc1ccc2nc(/C(C#N)=C/c3ccc(-c4ccc(C(=O)OC(C)C)cc4)o3)[nH]c2c1 4.14 µM, CN(C)c1ccc(N=Nc2cccc3ccoc23)cc1 0.826 µM, O=C1OC(c2ccccc2)=N/C1=C\N1CCCCC1 8.26 µM, COc1ccc(C2CC(C)(c3ccc(OC)cc3)Nc3ccccc3N2)cc1 (stereo not drawn) 7.36 µM, CCCCOc1ccc(-c2cnc3ccccc3n2)cc1 0.656 µM, Cc1cc(C)c(C#N)c(SCC(=O)Nc2ccc3c(c2)OCO3)n1 3.29 µM, Cc1cccc(S(=O)(=O)Nc2ccc(-c3nc4ccc(C)cc4s3)cc2)c1 2.07 µM, C/C(=N\OCc1cccc(C(=O)O)c1)c1ccc(Cl)cc1 0.0414 µM, COc1ccccc1NC(=O)c1ccc2c(c1)OCO2 3.29 µM, O=C(O)C1CC=CCC1C(=O)NCCc1csc(-c2ccccc2)n1 (stereo not drawn) 18.5 µM, O=C1c2ccccc2S(=O)(=O)N1CC1CC(c2ccc(Cl)cc2)=NO1 (stereo not drawn) 2.93 µM, O=C1c2ccccc2S(=O)(=O)N1CC1CC(c2ccccc2Cl)=NO1 (stereo not drawn) 4.14 µM, O=C(COC(=O)Cn1cnc2ccccc21)Nc1ccc2c(c1)C(=O)c1ccccc1C2=O 2.07 µM, COc1ccccc1Nc1ncnc2c1c(C)c(C)n2CCO 14.7 µM, Cc1c(C)n(CCO)c2ncnc(Nc3ccc(F)cc3)c12 14.7 µM, COc1ccc(Nc2ncnc3c2c(C)c(C)n3CCO)cc1 0.736 µM, O=[N+]([O-])c1ccc(N/N=C/c2cccc(O)c2O)cc1 6.56 µM, O=[N+]([O-])c1ccccc1N/N=C\c1ccccc1Cl 0.656 µM, CCCOc1ccc(/C=N/Nc2ccccc2[N+](=O)[O-])c(O)c1 0.0656 µM, O=[N+]([O-])c1ccccc1N/N=C/c1cccc(O)c1O 2.61 µM, COc1ccccc1/C=N\Nc1ccccc1[N+](=O)[O-] 1.04 µM, O=[N+]([O-])c1ccccc1NC(=S)N/N=C/c1ccc(O)c(O)c1 1.85 µM, O=C(CCS(=O)(=O)c1ccccc1)NC12CC3CC(CC(C3)C1)C2 2.07 µM, O=C(CCCc1ccccc1)NC12CC3CC(CC(C3)C1)C2 1.65 µM, Cc1ccc2nc(-c3ccc(N4C(=NC(=O)CCC(=O)O)SC5CS(=O)(=O)CC54)cc3)sc2c1 (stereo not drawn) 3.29 µM, CCCC(=O)N=C1SC2CS(=O)(=O)CC2N1c1ccc(-c2nc3ccc(C)cc3s2)cc1 (stereo not drawn) 2.93 µM, Nc1nc(-c2cccnc2)nc2sc3c(c12)CCCC3 4.65 µM, NNc1nc(-c2ccccc2Cl)nc2sc3c(c12)CCCC3 5.21 µM, NNc1nc(-c2ccccc2)nc2sc3c(c12)CCCC3 0.464 µM, CC1CCN(C(=O)c2ccc(NC(=O)c3nsc4ccccc34)cc2)CC1 1.85 µM, CC1CCN(C(=O)c2cccc(NC(=O)c3nsc4ccccc34)c2)CC1 7.36 µM, CCOC(=O)C1CCCN(C(=O)c2ccc(NC(=O)c3nsc4ccccc34)cc2)C1 (stereo not drawn) 3.69 µM, COc1ccc2nc(Nc3nc4cc5c(cc4s3)OCCO5)sc2c1 13.1 µM, COC(=O)CCc1sc(Nc2ccccc2)nc1-c1ccc(OC)cc1 16.5 µM, COc1ccc(Nc2nc(C)c(-c3ccccc3)s2)cc1 6.56 µM, COc1ccc2nc(Nc3ccc4c(c3)OCO4)sc2c1 4.65 µM, COc1ccc(Nc2nc3ccc(OC)cc3s2)cc1 3.69 µM, O=c1c2c(nc3cc(-c4ccc(F)cc4)[nH]n13)CCC2 1.04 µM, COC(=O)C1C(=O)C=C(Nc2ccc(F)cc2)CC1c1ccc(OC)cc1 (stereo not drawn) 10.4 µM, Cc1ccc2c(Cl)c(C(=O)NCCc3ccccc3)sc2c1 6.56 µM, Cc1cc(OCC(=O)N(C)C2CCCCC2)ccc1Cl 1.65 µM, Cc1cn(CCC(=O)Nc2ccccc2N2CCOCC2)c2ccccc12 9.27 µM, CCCS/C(N)=N/N=C/c1cc(C)ccc1O 1.47 µM, CCOc1ccc(CNC(=O)c2cc3ccccn3n2)cc1 7.36 µM, CC(C)Oc1ccc(CNC(=O)c2cc3ccccn3n2)cc1 6.56 µM, COc1cc(Cl)c(NC(=O)c2cc3ccccn3n2)c(OC)c1 6.56 µM, CN(C)c1ccc(-n2cc3c(=O)n(C)c(=O)n(C)c3c2)cc1 11.7 µM, COCc1cc(C)nc2sc(C(=O)Nc3nccs3)c(N)c12 13.1 µM, COCc1cc(C)nc2sc(C(=O)Nc3cccc(OC)c3)c(N)c12 2.07 µM, COCc1cc(C)nc2sc(C(=O)Nc3ccc(OC)cc3)c(N)c12 16.5 µM, Nc1c(-c2nc(-c3ccccc3Cl)no2)nnn1-c1ccccc1F 0.826 µM, CCc1ccccc1NC(=O)C(=O)c1cc(C)n(-c2ccccc2F)c1C 16.5 µM, CCOC(=O)c1c(C)oc2c1c(CN1CCN(C(=O)OCC)CC1)c(O)c1ccccc12 14.7 µM, CCOC(=O)c1c(C)oc2c1c(CN1CCN(CCO)CC1)c(O)c1ccccc12 10.4 µM, CCOC(=O)c1c(C)oc2c1cc(O)c1ccccc12 5.21 µM, CCOC(=O)c1c(C)oc2c1c1c(c3ccccc32)OCN(CCCC(=O)O)C1 10.4 µM, Oc1cccc(Nc2ncnc3c2oc2ccccc23)c1 5.21 µM, COc1ccccc1Nc1ncnc2c1oc1ccccc12 14.7 µM, c1ccc(Nc2ncnc3c2oc2ccccc23)cc1 7.36 µM, Oc1ccc(Nc2ncnc3c2oc2ccccc23)cc1 13.1 µM, c1ccc2c(c1)oc1c(Nc3ccc4c(c3)OCO4)ncnc12 1.65 µM, C=C1SC(=Nc2ccccc2Cl)N(C(=O)c2sc3ccccc3c2Cl)C1(C)C 13.1 µM, O=C(Nc1ccon1)c1sc2cc(F)ccc2c1Cl 1.65 µM, O=C(NC1=NCCS1)c1sc2cc(F)ccc2c1Cl 0.736 µM, CCCc1cc(C(=O)NCCc2ccccc2)no1 4.14 µM, CC(C)Cc1cc(C(=O)NCCc2ccccc2)no1 2.33 µM, CC(C)c1cc(C(=O)NCCc2ccccc2)no1 2.33 µM, Brc1ccc(C2=NC(Cc3ccccc3)CO2)cc1 (stereo not drawn) 14.7 µM, OC(COc1ccc2ccccc2c1Cl)CN1CCOCC1 (stereo not drawn) 10.4 µM, Nc1c(C(=O)c2ccccc2)oc2ccc(Br)cc12 2.61 µM, COc1ccc2oc(C(=O)c3ccccc3)c(N)c2c1 1.17 µM, COc1ccc(C(=O)c2oc3ccc(OC)cc3c2N)cc1 7.36 µM, COc1ccc(OCc2cccc(C(=O)Nc3ccc(CN4CCCCC4)cc3)c2)cc1 2.07 µM, CC1CN(C(=O)c2cccc(COc3ccc(Br)cc3)c2)CC(C)O1 (stereo not drawn) 2.93 µM, COc1ccc(OCc2cccc(C(=O)N3CCCC3)c2)cc1 1.47 µM, Cc1cc(NC(=O)c2cccc(COc3ccc(Br)cc3)c2)no1 1.04 µM, CCOc1ccc(N=C(C)C2=C(O)c3ccccc3C2=O)cc1 1.17 µM, O=Cc1c(N2CCN(c3ccccc3)CC2)nc2ccccn2c1=O 16.5 µM, COc1ccccc1N1CCN(c2nc3ccccn3c(=O)c2C=O)CC1 18.5 µM, Cc1ccc(/C=C/C(=O)N2CCc3ccccc32)o1 2.93 µM, O=C(/C=C/c1ccc(Cl)cc1Cl)N1CCc2ccccc21 0.521 µM
